Assay results taken from PubChem BioAssay AID1159580 (chemical genetic matrix, 2015).
Screen size: about 5,500 compounds; about 2,000 (36%) were called active. Inconclusive results (about 18%) are left out. No stated cut-off is given here; in the data, active means normalized growth mostly below about 0.91 (no sharp cut-off); inconclusive means no clear call, values can overlap the other calls; inactive means mostly above about 0.92. The list shows a part of the results.

Assay: chemical genetic growth profiling, strain panel (AID 1159580);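 further: tested at 20 µM; growth read once vehicle control cultures reached saturation at 30 °C; 1 = growth at the plate median or of vehicle wells; lower values mean less growth of the strain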
Details: S. cerevisiae deletion strains, growth OD

Measured: normalized growth

CCC(=O)Nc1ccc(Cl)c(Cl)c1
inactive: locus YAL013W, strain DEP1, hits give low values 0.99 | locus YAL021C, strain ccr4, hits give low values 0.975 | locus YAL026C, strain drs2, hits give low values 0.994 | locus YAL030W, strain snc1, hits give low values 1.01 | locus YBL061C, strain skt5, hits give low values 0.978 | locus YBR009C, strain hhf1, hits give low values 0.982 | locus YBR021W, strain FUR4, hits give low values 0.952 | locus YBR023C, strain chs3, hits give low values 0.988 | locus YBR171W, strain sec66, hits give low values 0.983 | locus YBR229C, strain ROT2, hits give low values 1 | locus YBR231C, strain swc5, hits give low values 0.982 | locus YBR279W, strain paf1, hits give low values 0.99 | locus YCL011C, strain gbp2, hits give low values 0.983 | locus YCL016C, strain dcc1, hits give low values 0.989 | locus YCL029C, strain bik1, hits give low values 1.01 | locus YCL061C, strain MRC1, hits give low values 0.986 | locus YCL069W, strain vba3, hits give low values 0.996 | locus YCR088W, strain abp1, hits give low values 0.99 | locus YDL005C, strain med2, hits give low values 0.981 | locus YDL035C, strain GPR1, hits give low values 0.988 | locus YDL040C, strain nat1, hits give low values 0.99 | locus YDL074C, strain BRE1, hits give low values 0.898 | locus YDL101C, strain DUN1, hits give low values 0.999 | locus YDL134C, strain PPH21, hits give low values 1 | locus YDL185W, strain tfp1, hits give low values 0.99 | locus YDL192W, strain arf1, hits give low values 0.994 | locus YDR001C, strain nth1, hits give low values 0.989 | locus YDR069C, strain doa4, hits give low values 0.971 | locus YDR101C, strain arx1, hits give low values 0.991 | locus YDR137W, strain rgp1, hits give low values 1.03 | locus YDR150W, strain NUM1, hits give low values 0.998 | locus YDR159W, strain sac3, hits give low values 0.959 | locus YDR162C, strain NBP2, hits give low values 0.985 | locus YDR195W, strain ref2 0.956 | locus YDR297W, strain sur2, hits give low values 0.988 | locus YDR318W, strain mcm21, hits give low values 0.996 | locus YDR334W, strain swr1, hits give low values 0.996 | locus YDR335W, strain msn5, hits give low values 0.988 | locus YDR388W, hits give low values 1 | locus YDR392W, strain spt3, hits give low values 0.98 | locus YDR502C, strain sam2, hits give low values 0.998 | locus YEL003W, strain gim4, hits give low values 0.992 | locus YEL037C, strain rad23, hits give low values 1 | locus YEL061C, strain CIN8 (second series), hits give low values 0.978 | locus YEL061C, strain CIN8, hits give low values 0.994 | locus YER016W, strain bim1, hits give low values 0.991 | locus YER110C, hits give low values 0.996 | locus YER111C, strain swi4, hits give low values 0.989 | locus YER155C, strain BEM2 (second series), hits give low values 0.998 | locus YER155C, strain BEM2, hits give low values 1.01 | locus YER167W, strain BCK2, hits give low values 1 | locus YFR010W, strain ubp6, hits give low values 0.993 | locus YGL078C, strain dbp3, hits give low values 1.01 | locus YGL086W, strain mad1, hits give low values 0.997 | locus YGL167C, strain pmr1, hits give low values 0.984 | locus YGL173C, strain kem1, hits give low values 0.978 | locus YGL227W, strain vid30, hits give low values 0.988 | locus YGL240W, strain doc1, hits give low values 0.96 | locus YGL248W, strain PDE1, hits give low values 0.993 | locus YGL253W, strain hxk2, hits give low values 1 | locus YGR078C, strain PAC10, hits give low values 0.961 | locus YGR135W, strain pre9, hits give low values 0.982 | locus YGR229C, strain SMI1, hits give low values 0.958 | locus YGR252W, strain gcn5, hits give low values 0.874 | locus YHR013C, strain ard1, hits give low values 0.971 | locus YHR027C, strain rpn1, hits give low values 0.994 | locus YHR030C, strain SLT2, hits give low values 0.978 | locus YHR079C, strain IRE1 (second series), hits give low values 0.999 | locus YHR094C, strain hxt1, hits give low values 1 | locus YHR129C, strain ARP1, hits give low values 0.988 | locus YHR142W, strain chs7, hits give low values 1 | locus YHR200W, strain rpn10, hits give low values 1 | locus YIL066C, strain RNR3, hits give low values 0.991 | locus YIL073C, strain SPO22, hits give low values 1.01 | locus YIL125W, strain kgd1, hits give low values 1 | locus YIR030C, strain dcg1, hits give low values 1 | locus YJL092W, strain hpr5, hits give low values 0.985 | locus YJL095W, strain BCK1 (second series), hits give low values 0.996 | locus YJL095W, strain BCK1, hits give low values 0.924 | locus YJL115W, strain asf1, hits give low values 0.992 | locus YJL129C, strain trk1, hits give low values 0.968 | locus YJL134W, strain LCB3, hits give low values 0.986 | locus YJL154C, strain vps35, hits give low values 0.998 | locus YJL164C, strain tpk1, hits give low values 1.01 | locus YJL166W, strain qcr8, hits give low values 0.986 | locus YJL168C, strain set2, hits give low values 1 | locus YJL187C, strain SWE1 (second series), hits give low values 1.01 | locus YJL187C, strain SWE1, hits give low values 0.984
